Measurements taken from PubChem BioAssay (NCI).
This is part of a sample that, as a whole, favours compounds with a hit. Of some 83,000 tested, about 20% had one in any assay.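 Note: values are percent growth. 100 is the growth of untreated cells, values between 100 and 0 indicate rising inhibition; between -100 and 0 indicates cell death.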 Active and inactive are the calls of the source. How the source made its calls: active means growth percent below 10; inactive means the rest.

Experiments:
Assay in all cases: NCI-60 one-dose screen, 48 h (100 = growth as untreated, 0 = no growth, -100 = all killed)
Conditions in all cases: 10 µM
NCI-H322M lung = system: NCI-H322M lung
HOP-92 NSCLC = system: HOP-92 NSCLC
NCI-H522 lung = system: NCI-H522 lung
RXF 393 renal = system: RXF 393 renal
M14 melanoma = system: M14 melanoma
SK-MEL-5 melanoma = system: SK-MEL-5 melanoma
UO-31 renal = system: UO-31 renal
CCRF-CEM leukemia = system: CCRF-CEM leukemia
T-47D breast = system: T-47D breast
BT-549 breast = system: BT-549 breast
MDA-MB-435 melanoma = system: MDA-MB-435 melanoma
SW-620 colon = system: SW-620 colon
MCF7 breast = system: MCF7 breast
HCT-116 colon = system: HCT-116 colon
HCC-2998 colon = system: HCC-2998 colon
KM12 colon = system: KM12 colon
OVCAR-4 ovarian = system: OVCAR-4 ovarian
EKVX NSCLC = system: EKVX NSCLC

Measured: growth

COc1ccc(NCc2cn(-c3ccc(C(=O)O)cc3)nc2-c2ccc(F)cc2)cc1C(F)(F)F
inactive: NCI-H322M lung 62% | HOP-92 NSCLC 68.3% | NCI-H522 lung 40.2% | RXF 393 renal 75.4% | M14 melanoma 51.5% | SK-MEL-5 melanoma 26.7% | UO-31 renal 35.9% | CCRF-CEM leukemia 41.6% | T-47D breast 47.5% | BT-549 breast 33.2% | MDA-MB-435 melanoma 36.8% | SW-620 colon 60.1% | MCF7 breast 30.5% | HCT-116 colon 39.5% | HCC-2998 colon 51.7% | KM12 colon 24.1%

COc1cccc(C(=O)CSc2nc(-c3ccc(OCc4ccccc4)c(OC)c3)c(C#N)c(=O)[nH]2)c1
inactive: NCI-H322M lung 88.3% | RXF 393 renal 93% | M14 melanoma 99.5% | SK-MEL-5 melanoma 98.5% | CCRF-CEM leukemia 101% | T-47D breast 90.7% | BT-549 breast 102% | MDA-MB-435 melanoma 95.7% | SW-620 colon 102% | HCT-116 colon 99.6% | HCC-2998 colon 111% | KM12 colon 104%

O=C(c1ccc(F)cc1)C(c1c[nH]c2ccccc12)c1c[nH]c2ccccc12
active: CCRF-CEM leukemia 3.4% | SW-620 colon 5.23% | HCT-116 colon 7.24%
inactive: NCI-H322M lung 90.5% | HOP-92 NSCLC 90.5% | RXF 393 renal 40.3% | SK-MEL-5 melanoma 89.8% | T-47D breast 63.9% | BT-549 breast 71.4% | MDA-MB-435 melanoma 58.4% | MCF7 breast 15.2% | HCC-2998 colon 82.9% | KM12 colon 70.3%

COc1ccccc1-n1cc(C#N)c(N)c1C(=O)c1ccc(Cl)cc1Cl
inactive: HOP-92 NSCLC 44.2% | SK-MEL-5 melanoma 17.3% | OVCAR-4 ovarian 61% | T-47D breast 28.5% | BT-549 breast 31.4% | SW-620 colon 25% | HCT-116 colon 36.6% | HCC-2998 colon 58.5% | KM12 colon 22.9%
active: NCI-H522 lung -55.6% | RXF 393 renal -8.31% | CCRF-CEM leukemia 7.78% | MDA-MB-435 melanoma -38.3%

O=C1NC(=S)S/C1=C\c1cn(-c2ccccc2)nc1-c1ccc([N+](=O)[O-])cc1
inactive: NCI-H322M lung 30.5% | CCRF-CEM leukemia 18.5% | SW-620 colon 21.7% | HCC-2998 colon 22.4% | KM12 colon 24.4%
active: NCI-H522 lung -4.14% | RXF 393 renal 3.42% | SK-MEL-5 melanoma -33.3% | T-47D breast 6.73% | BT-549 breast -16% | MDA-MB-435 melanoma 6.24% | HCT-116 colon 5%

CC1[C@H]2[C@H](C[C@H]3[C@@H]4CC=C5c6sc(Nc7cccc(Cl)n7)nc6CC[C@]5(C)[C@H]4CC[C@@]32C)O[C@]12CC[C@@H](C)CO2 (some centres undefined)
inactive: NCI-H322M lung 102% | HOP-92 NSCLC 99.6% | NCI-H522 lung 65.8% | RXF 393 renal 123% | SK-MEL-5 melanoma 59.3% | EKVX NSCLC 83.8% | UO-31 renal 85.4% | CCRF-CEM leukemia 66.6% | OVCAR-4 ovarian 104% | T-47D breast 68% | BT-549 breast 83.5% | MDA-MB-435 melanoma 75.8% | SW-620 colon 104% | HCT-116 colon 76.3% | HCC-2998 colon 102% | KM12 colon 84.9%

Cn1cc(-c2cc(N)n3nc(-c4cn(C)c5ccccc45)cc3n2)c2cc(F)ccc21
active: NCI-H322M lung -19.1% | HOP-92 NSCLC -78.4% | RXF 393 renal -76.3% | SK-MEL-5 melanoma -87.9% | CCRF-CEM leukemia -9.43% | T-47D breast -50.1% | BT-549 breast -69.9% | MDA-MB-435 melanoma -81.1% | SW-620 colon -54.4% | HCT-116 colon -92.1% | HCC-2998 colon -80.5% | KM12 colon -69.1%

O=C(c1ccc(Cl)cc1)C(c1c[nH]c2ccccc12)c1c[nH]c2ccccc12
inactive: NCI-H322M lung 38.1%
active: HOP-92 NSCLC -15.7% | NCI-H522 lung -82.6% | RXF 393 renal -82.1% | SK-MEL-5 melanoma -58.3% | CCRF-CEM leukemia 2.45% | T-47D breast -30.6% | BT-549 breast -38.2% | MDA-MB-435 melanoma -68.6% | SW-620 colon -52.6% | HCT-116 colon -91.4% | HCC-2998 colon -89.6% | KM12 colon -5.68%

O=C1NC2C=CC=CC2/C1=C1/SC(=S)N(C2CC(=O)N(c3ccc(Br)cc3)C2=O)C1=O (centres undefined)
inactive: NCI-H322M lung 101% | NCI-H522 lung 68.7% | RXF 393 renal 109% | SK-MEL-5 melanoma 100% | CCRF-CEM leukemia 53.9% | T-47D breast 82.9% | BT-549 breast 101% | MDA-MB-435 melanoma 95.7% | SW-620 colon 93.4% | MCF7 breast 45.7% | HCT-116 colon 103% | HCC-2998 colon 99.3% | KM12 colon 81.4%

COc1ccc(Cc2nn(CC(=O)N/N=C/c3ccc(Br)cc3)c(=O)c3c(C)noc23)cc1
active: HOP-92 NSCLC -15% | RXF 393 renal -33.7% | UO-31 renal -15.7% | T-47D breast -1.9% | HCT-116 colon 0.469%
inactive: NCI-H322M lung 62.6% | M14 melanoma 57.6% | SK-MEL-5 melanoma 85.7% | EKVX NSCLC 55.1% | CCRF-CEM leukemia 40.5% | BT-549 breast 50% | MDA-MB-435 melanoma 54.1% | SW-620 colon 48.8% | MCF7 breast 40.4% | HCC-2998 colon 73.8% | KM12 colon 60.7%

COc1ccc(-n2c(SCC(=O)NNS(=O)(=O)c3ccccc3)nc3ccc(Cl)cc3c2=O)cc1
inactive: HOP-92 NSCLC 101% | NCI-H522 lung 86.5% | RXF 393 renal 100% | M14 melanoma 104% | SK-MEL-5 melanoma 98.9% | EKVX NSCLC 95.6% | CCRF-CEM leukemia 108% | OVCAR-4 ovarian 98.2% | T-47D breast 94.8% | BT-549 breast 105% | MDA-MB-435 melanoma 103% | SW-620 colon 105% | HCT-116 colon 95.6% | HCC-2998 colon 118% | KM12 colon 102%

COc1cc(Nc2nc(O)c(/C=C3\C=Nc4ccccc43)s2)cc(OC)c1OC
inactive: CCRF-CEM leukemia 14.9%
active: HOP-92 NSCLC -72.3% | RXF 393 renal -69.2% | M14 melanoma -18.7% | SK-MEL-5 melanoma -34.7% | OVCAR-4 ovarian -63.9% | T-47D breast 2.48% | BT-549 breast -41.4% | MDA-MB-435 melanoma -77.1% | SW-620 colon -52.1% | MCF7 breast -23.7% | HCT-116 colon -59.2% | HCC-2998 colon -48.2% | KM12 colon -72.4%

COc1ccc(C(=O)COc2ccc(NC(=O)Nc3ccc(Cl)c(C(F)(F)F)c3)cc2)cc1
inactive: NCI-H322M lung 36.3% | EKVX NSCLC 10.3% | UO-31 renal 33.3% | OVCAR-4 ovarian 19% | T-47D breast 12.5% | BT-549 breast 38% | MDA-MB-435 melanoma 27.3% | SW-620 colon 54.6% | MCF7 breast 17.1% | HCT-116 colon 25.9% | KM12 colon 13.6%
active: NCI-H522 lung -43.2% | RXF 393 renal -52.1% | SK-MEL-5 melanoma -67.3% | HCC-2998 colon 1.03%

COc1ccc2[nH]cc(-c3nc(N)nnc3-c3cn(C)c4ncc(Br)cc34)c2c1
active: HOP-92 NSCLC -2.43% | RXF 393 renal -14% | M14 melanoma 6.91% | SK-MEL-5 melanoma -50.1% | UO-31 renal 3.12% | CCRF-CEM leukemia 1.4% | BT-549 breast -38.5% | MDA-MB-435 melanoma -38.8% | MCF7 breast 4.79% | HCT-116 colon 1.45% | KM12 colon 5.71%
inactive: NCI-H322M lung 35% | EKVX NSCLC 35.1% | OVCAR-4 ovarian 37.4% | T-47D breast 48.5% | SW-620 colon 17.8% | HCC-2998 colon 11.8%

O=C(CSc1nc2ccccc2c(=O)n1-c1ccc(Cl)cc1)Nc1ccc(-c2nc3ccc([N+](=O)[O-])cc3[nH]2)cc1
inactive: NCI-H322M lung 72.4% | NCI-H522 lung 32.7% | SK-MEL-5 melanoma 65.3% | EKVX NSCLC 35.9% | UO-31 renal 74.3% | MDA-MB-435 melanoma 39.6% | SW-620 colon 64.2% | HCT-116 colon 19.1% | HCC-2998 colon 12.1% | KM12 colon 43%
active: RXF 393 renal -5.28% | T-47D breast 6.69% | BT-549 breast -2.07%

COc1cc2oc(-c3cccc(C(=O)Nc4ccc(Cl)cc4)c3)cc(=O)c2c(OCCN)c1OC
active: HOP-92 NSCLC -84% | RXF 393 renal -85% | M14 melanoma -89.7% | SK-MEL-5 melanoma -94.7% | CCRF-CEM leukemia -52.6% | OVCAR-4 ovarian -62.9% | T-47D breast -73.8% | BT-549 breast -88.2% | MDA-MB-435 melanoma -76.9% | SW-620 colon -79.4% | MCF7 breast -71.5% | HCT-116 colon -90.3% | HCC-2998 colon -80.8% | KM12 colon -83.2%

Cn1cc(-c2nnc(N)nc2-c2c[nH]c3ccccc23)c2cc(Br)cnc21
active: RXF 393 renal -20.1% | SK-MEL-5 melanoma -72.8% | MDA-MB-435 melanoma 5.61% | HCC-2998 colon -27%
inactive: T-47D breast 29.4% | BT-549 breast 17% | SW-620 colon 57.8% | HCT-116 colon 22.8% | KM12 colon 51.1%

CCOC(=O)c1ccc(NC(=O)CSC(CC(=O)c2sc(Nc3ccccn3)nc2C)c2ccccc2F)cc1 (centres undefined)
active: HOP-92 NSCLC -14.5% | RXF 393 renal -12.1% | M14 melanoma 0.872% | SK-MEL-5 melanoma 7.25% | CCRF-CEM leukemia 3.92% | BT-549 breast -9.95% | MDA-MB-435 melanoma -10.7% | SW-620 colon 0.242% | HCT-116 colon 1.05% | HCC-2998 colon -7.21% | KM12 colon -50.8%
inactive: T-47D breast 13.1%

CCOC(=O)C1=C(N)N(c2ccc(C)cc2)C2=C(C(=O)CC(C)(C)C2)C1c1ccccc1Br (centres undefined)
inactive: HOP-92 NSCLC 71.6% | RXF 393 renal 86.5% | SK-MEL-5 melanoma 77.4% | CCRF-CEM leukemia 39.5% | T-47D breast 69.6% | BT-549 breast 93.9% | MDA-MB-435 melanoma 82.6% | SW-620 colon 46% | MCF7 breast 56.6% | HCT-116 colon 40.6% | HCC-2998 colon 89.4% | KM12 colon 83.8%

Nc1nnc(-c2c[nH]c3ncc(Br)cc23)c(-c2c[nH]c3ccc(Br)cc23)n1
inactive: HOP-92 NSCLC 28.4% | UO-31 renal 32.6% | OVCAR-4 ovarian 47.7% | T-47D breast 37.4% | MDA-MB-435 melanoma 22.4% | SW-620 colon 20.2% | HCT-116 colon 22.1% | HCC-2998 colon 75.7% | KM12 colon 37.5%
active: RXF 393 renal -14.7% | SK-MEL-5 melanoma 9.81% | CCRF-CEM leukemia 5.14% | BT-549 breast 6.94%

Cn1cc(-c2nc(N)nnc2-c2c[nH]c3ccccc23)c2cc(Br)cnc21
inactive: EKVX NSCLC 29.8% | UO-31 renal 11.8% | CCRF-CEM leukemia 20.5% | OVCAR-4 ovarian 32.1% | T-47D breast 65.2% | SW-620 colon 24.7% | KM12 colon 13.1%
active: RXF 393 renal 6.16% | SK-MEL-5 melanoma -81.3% | BT-549 breast -29.6% | MDA-MB-435 melanoma -25.2% | MCF7 breast 4.57% | HCT-116 colon 7.04% | HCC-2998 colon -35%
